Assay outcomes as filed in PubChem BioAssay.
POLK inh – blocks human DNA polymerase kappa activity; purified Pol kappa, fluorescent DNA synthesis assay, 10 min; Potency, µM (doses to about 107 µM), for inactives: at the highest dose activity, negative = inhibition, most hits filed as inhibitors; 400,000 tested, 0.53% active; AID 588579; note: potency is the fitted concentration of half-maximal effect; % is set by controls: 0 for no effect and ±100 for the full control effect
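Activity was followed as the change in fluorescence between reads at 0 and 10 min after starting the reaction with 50 nM substrate. Beforehand, 10 nM polymerase had been preincubated with compound for 15 min at room temperature.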
Pol beta inh – DNA polymerase beta (human) inhibition | P06746 | Pol beta primer extension/strand displacement, fluorescence kinetic | Potency, µM (titrated, usually from 114 µM), for inactives: at the highest dose activity change, negative = inhibition, most hits filed as inhibitors | 340,000 tested, 1.3% active; note: potency is the fitted concentration of half-maximal effect; % is set by controls: 0 for no effect and ±100 for the full control effect
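10 nM enzyme + cpd, 15 min RT; start with substrate 50 nM final; read 0 min and after 10 min RT. Corrected, normalized data; 4-parameter Hill curve fit.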
Pol eta inh – blocks human DNA polymerase eta activity | AID 588591 | 390,000 tested, 1.2% active | Potency, µM (highest dose often 114 µM), for the others: top-dose activity change, negative = inhibition, usual class: inhibitors | recombinant Pol eta, fluorescent DNA replication assay | Q9Y253; note: potency is the fitted concentration of half-maximal effect; % is set by controls: 0 for no effect and ±100 for the full control effect
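Pol eta (10 nM) was preincubated with compounds for 15 min at room temperature, after which fluorescent replication substrate (50 nM final) was added to start the reaction. Fluorescence was read kinetically at 0 and 10 min.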
PI4K2A inh – blocks human PI4K2A kinase activity | Q9BTU6 | purified PI4K2A, ADP-Glo luminescence, 1 h; hits give low values | activity change, negative = inhibition, % at 76.9 µM | 420,000 tested, 0.13% active | AID 1346378; in the data active = activity change below about -50%; inconclusive = mostly about -30% to -49%;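 note: -100% = wells without enzyme as full effect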
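ADP-Glo luminescence measured ADP generated by PI4K2A enzyme (4 ug/mL before mixing) with 1.2 mM PI substrate (pre-mix) and 300 microM ATP (pre-mix). Tris pH7.5 buffer with MgCl2, Triton X-100; 1 h reaction at ambient temperature.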
PI5P4K alpha inh – blocks human PI5P4K alpha kinase activity; P48426; PI5P4Kalpha enzyme, ADP-Glo luminescence, 60 min; hits give low values; max response, %; 330,000 tested, 1.2% active; active = max response of -50% or lower; inconclusive = between -30% and -50%; inactive = -30% or higher; note: value at the top dose of about 77 µM; % is set by controls: 0 for no effect and ±100 for the full control effect
Target sequence (P48426 whole entry, looked up): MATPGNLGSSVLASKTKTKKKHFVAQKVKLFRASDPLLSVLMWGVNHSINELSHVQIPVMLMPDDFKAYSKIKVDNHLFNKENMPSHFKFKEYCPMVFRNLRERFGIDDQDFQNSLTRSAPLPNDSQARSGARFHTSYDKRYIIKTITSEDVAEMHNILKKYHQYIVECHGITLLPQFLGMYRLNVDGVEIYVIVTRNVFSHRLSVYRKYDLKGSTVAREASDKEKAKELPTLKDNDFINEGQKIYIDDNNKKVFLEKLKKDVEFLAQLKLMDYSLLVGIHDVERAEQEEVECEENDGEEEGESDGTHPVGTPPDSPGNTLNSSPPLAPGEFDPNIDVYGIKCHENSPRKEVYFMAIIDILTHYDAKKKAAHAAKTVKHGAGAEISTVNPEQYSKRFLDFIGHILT
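Human PI5P4Kalpha with substrate in 0.038 M HEPES pH 7.4, 0.28 mM EGTA, 0.1% CHAPS, 5% DMSO; reaction started with 5 microM ATP (final), 60 min at room temperature. ADP formed read by ADP-Glo luminescence.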
Pol iota inh – blocks human DNA polymerase iota activity; 390,000 tested, 1% active; Q9UNA4; Potency, µM (doses to about 115 µM), inactives show top-dose activity, negative = inhibition, hits mostly inhibitors; Pol iota fluorescent replication assay, 10 min; AID 588590; note: potency is the fitted concentration of half-maximal effect
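Pol iota at 10 nM preincubated 15 min with compounds at room temperature; reaction started with fluorescent substrate, 50 nM final. Fluorescence read kinetically at 0 and 10 min; buffer-only wells as negative control.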
* hit, by the source's call; ? = inconclusive; . = no result shown; ! = not active in a repeat; [ ] = dose if it differs, or a comment. A selection: hits, their analogues and other compounds. The true share with any hit is near 2.8%. Unless noted, calls come from the whole dose curve; as a rule, active = well fitted inhibition curve with a large enough effect; inconclusive = small, poorly fitted or top-dose-only effect, or another doubt; inactive = no such curve, though single readings can be large or run the other way.

SMILES	POLK inh	Pol beta inh	Pol eta inh	PI4K2A inh	PI5P4K alpha inh	Pol iota inh
Cn1cccc1C(=O)N1CCC2(CCCN(c3ncccn3)C2)CC1	4.7%[60.1 µM]	.	.	.	.	.
Cc1cccc(CSc2nc3c(sc4ccccc43)c(=O)n2CCC(=O)NC(C)C)c1	-1.8%	25.1µM*	-21.6%	-3.3	.	24.5%
N#CCC(=O)c1sccc1-n1cccc1	79.4µM*	-17.1%	1.5%	-4.0	-12.6	?
CCC(=O)N1CCCc2cc(S(=O)(=O)N3CCC(C(=O)Nc4ccc(F)c(F)c4)CC3)ccc21	-6.9%[60.1 µM]	-9.1%	-20.9%	-10.5	.	-2.2%
CS(=O)(=O)N1CCC[C@]2(CC[C@@H](CCC#N)O2)C1	.	.	.	-0.7	.	.
COc1ccccc1NS(=O)(=O)c1ccc(N/N=C/c2c(C)nn(-c3ccccc3)c2N2CCCC2)c([N+](=O)[O-])c1	-3.7%	22.7%	-11.7%	-5.6	1.2	137.0%
COc1ccc(N=CC2=C(O)c3ccccc3C2=O)c(OC)c1	-9.4%	-5.7%	-0.6%	?	-12.5	13.8%
O=C(COc1ccccc1)NC1C(=O)N2C(C(=O)O)=C(Cl)CSC12 (stereo not drawn)	-36.1%	14.5%	?	-3.3	-1.9	?
Cc1ccc(/C=C/C(=O)OCC(=O)NC(=O)NCc2ccco2)cc1	-44.6%	.	50.1µM*	-1.4	?	?
Cc1ccnc(Nc2nc(-c3ccc(O)c(O)c3)cs2)c1	-25.5%	?	?	-2.0	-10.7	?
Cc1ccc(OCCn2cnc3cc([N+](=O)[O-])ccc3c2=O)cc1	0.7%	35.8%	-7.1%	3.5	-5.4	167.7%
CCCCNC1=CC(=O)C(NCCCC)=CC1=O	-1.8%	.	-25.6%	-7.6	0.4	31.6µM*
COc1ccc(C2Nc3ccccc3C(=O)N2Cc2ccco2)cc1COc1c(C)cccc1C (stereo not drawn)	-15.6%	.	.	.	.	25.1µM*
CCc1ccc(Nc2nnc(SCC(=O)Nc3sccc3C(N)=O)s2)cc1	-15.2%	0.7%	?	-8.0	-25.9	?
COc1ccc(OC)c(CNC(=O)c2ccc(NC(=O)c3nsc4ccccc34)cc2)c1	-8.3%[60.1 µM]	40.0%	-8.5%	-0.1	.	89.1µM*
COc1ccc(/C=C/C(=O)c2c(O)ccc3c(C)cc(=O)oc23)cc1	-17.4%	-1.8%	-15.9%	12.4	-4.1	17.8µM*
COC(=O)c1cccc(NC(=O)CSc2nc(O)c(-c3ccccc3)c(=O)[nH]2)c1	?	?	25.1µM*	0.6	-27.2	?
CC1=NN(c2nc(-c3ccc(C#N)cc3)cs2)C(=O)C1	-6.1%	12.8%	-17.7%	-7.6	-19.4	33.5%
CC(C)CCN1C(=O)c2ccc(C(=O)Nc3ccccc3C(=O)O)cc2C1=O	-7.8%	?	-14.6%	0.4	-60.3*	?
Cn1c(SCC(=O)Nc2ccc3nc(SCC(=O)NC4CC4)sc3c2)nnc1-c1ccccc1	-6.2%	-0.6%	-6.6%	-0.4	-16.0	?
Cc1[nH][nH]c(=O)c1C(c1ccc(-c2ccc(F)cc2)o1)c1c(C)[nH][nH]c1=O	-9.3%	?	-25.5%	?	3.8	7.08µM*
O=C(O)c1cccc(-n2sc3ccccc3c2=O)c1	-7.2%	.	-14.6%	-19.9	-102.9*	?
CC(OCc1ccccc1)C(NC(=O)OC(C)(C)C)C(=O)NC1COC2CC(n3cc(F)c(=O)[nH]c3=O)OC12 (stereo not drawn)	-2.7%	.	.	.	.	-8.8%
Nc1nc(Nc2ccccc2)nc(NCc2ccco2)c1[N+](=O)[O-]	-14.6%	?	-18.3%	-0.8	?	1.6%
CCOc1ccccc1NC(=O)c1sc2nc3n(c(=O)c2c1C)CCCCC3	-12.6%	-10.4%	-0.4%	0.2	.	16.8%
SMILES	POLK inh	Pol beta inh	Pol eta inh	PI4K2A inh	PI5P4K alpha inh	Pol iota inh
COc1ccc(CN(C)CC(=O)Nc2c(C)cccc2C)c(OC)c1	-8.6%	1.4%	0.9%	3.8	10.3	118.4%
COC(=O)[C@@H]1N2C(=O)[C@@H](NC(=O)C(C)Oc3ccccc3)[C@H]2SC1(C)C (stereo partly drawn)	0.0%	.	.	.	.	44.9%
COc1ccc2nc3sc(C(=O)NCCN4CCc5ccccc5C4)cc3cc2c1	-25.7%	20µM*	?	4.4	-4.2	-11.8%
CC(C)(CO)C(O)C(=O)NCCCC(=O)O (stereo not drawn)	2.3%[19.4 µM]	.	.	.	.	.
CCCn1cnc2c(c1=O)c1nc3ccccc3nc1n2CCC1=CCCCC1	.	33.8%	.	.	.	.
Nc1nc(N)c(N=Nc2ccc(C(=O)O)cc2)c(N)n1	-3.5%	?	-0.4%	-9.5	?	-24.6%
C[C@@](N)(Cc1ccc(O)c(O)c1)C(=O)O	3.55µM*!	.	.	.	.	.
CCOc1cc(/C=C(/C#N)c2nc3ccccc3[nH]2)ccc1Oc1ccc([N+](=O)[O-])cn1	-8.2%	?	-11.2%	4.8	.	125.5%
O=[N+]([O-])c1ccccc1S(=O)(=O)N1CCSCC1	2.3%	.	89.1µM*	0.8	1.8	17.3%
O=C(O)COc1ccccc1C1Nc2ccccc2-c2nnc(SCc3ccc(Cl)cc3)nc2O1 (stereo not drawn)	-18.7%	2.51µM*	-4.9%	1.8	.	-7.2%
O=C(Nc1nc(-c2ccncc2)cs1)c1ccco1	-12.7%	39.8µM*	?	-24.3	-14.0	?
Cc1cc(-c2ccc(S(=O)(=O)Nc3cccc(Cl)c3C)cc2)on1	-16.0%	6.6%	-15.5%	-3.1	.	37.2%
CCOCCCNC(=O)c1ccc(CS(=O)(=O)Cc2ccccc2F)o1	89.1µM*	2.0%	?	-5.9	.	-19.2%[58.9 µM]
CCCC/C=C/[C@H](c1ccccc1)[C@H](CO)Cc1cnc2ccccc2c1	-12.3%	.	.	.	.	-20.5%
Cc1nc(S/C(=C\c2ccc(OCc3ccccc3Cl)cc2)C(=O)O)n[nH]1	5.9%	1.5%	31.6µM*	-5.1	?	?
Cc1nnc(NC(=O)c2nc(S(=O)(=O)Cc3ccccc3C)ncc2Cl)s1	-15.9%	?	56.2µM*	-26.8	-17.8	?
CNc1ccc(C=C2C=CC=C2)cc1	?	.	.	.	.	5.01µM*
Cn1nnc(-c2ccc(OCc3ccccc3F)cc2)n1	-0.5%	0.8%	-1.4%	-56.3*	0.1	7.3%
CC(=O)NN1C(=O)c2ccc(Oc3ccc4c(c3)C(=O)N(NC(C)=O)C4=O)cc2C1=O	.	11.2µM*	.	.	.	.
Cc1nc(N)sc1-c1csc(NCc2ccccc2)n1	-17.7%	3.0%	-7.1%	-12.2	?	-0.3%
